What was measured:
Settings in all cases: concentration: 1 μM, replicates: in singlicate; n = 1
IRAK1 = test system: IRAK1
IRAK3 = test system: IRAK3
IRAK4 = test system: IRAK4
ITK = test system: ITK
[1] = test system: JAK1(JH1domain-catalytic)
[2] = test system: JAK1(JH2domain-pseudokinase)
[3] = test system: JAK2(JH1domain-catalytic)
[4] = test system: JAK3(JH1domain-catalytic)
JNK1 = test system: T1, JNK1
T1 construct: gene MAPK8

JNK2 = test system: T2, JNK2
T2 construct: gene MAPK9
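Further: KINOMEscan kinase panel screen.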

Row | Structure (SMILES) | %Inh (IRAK1) [%] | %Inh (IRAK3) [%] | %Inh (IRAK4) [%] | %Inh (ITK) [%] | %Inh [1] [%] | %Inh [2] [%] | %Inh [3] [%] | %Inh [4] [%] | %Inh (JNK1) [%] | %Inh (JNK2) [%]
1 | Nc1cccc(-c2ccc3c(N)n[nH]c3c2)n1 [GSK2192730] | 0 | 17 | 4 | 0 | 14 | 65 | 100 | 0 | 0 | 2
2 | CNC(=O)c1ccc(C)c(-n2c(C)cc(OCc3ccc(F)cc3F)c(Br)c2=O)c1 | 0 | 0 | 0 | 0 | 0 | 0 | 0 | 0 | 0 | 100
3 | COC(=O)C(NC(=O)NC1CCN(c2ccnc(Nc3ccc(F)cc3)n2)C1)c1ccccc1 (centres unmarked) [GSK1379712] | 31 | 6 | 0 | 0 | 17 | 5 | 0 | 0 | 1 | 0
4 | CNc1nc(-c2ccc3c(N)n[nH]c3c2)cc(N2C[C@@H](C(=O)Nc3ccccc3)CC[C@H]2C)n1 [GSK2298859] | 0 | 0 | 8 | 12 | 0 | 0 | 0 | 0 | 2 | 15
5 | NS(=O)(=O)c1cccc(N/C=C2\C(=O)Nc3ccc(S(=O)(=O)Cc4c(Cl)cccc4Cl)cc32)c1 [GSK398099] | 32 | 5 | 19 | 12 | 11 | 0 | 3 | 0 | 5 | 21
6 | Cc1ccc(NC(=O)Nc2ccc(Cl)cc2)cc1-c1ccc(C(=O)Nc2ccncc2)cc1 [GSK1398472] | 17 | 4 | 7 | 18 | 6 | 0 | 0 | 0 | 0 | 7
7 | COc1ccc(Nc2nccc(N3CCC(NC(=O)c4cc5ccccc5s4)C3)n2)cc1 (centres unmarked) [GSK1379738] | 37 | 15 | 19 | 8 | 15 | 0 | 100 | 0 | 22 | 10
8 | CS(=O)(=O)CCNCc1nc(-c2ccc3ncnc(Nc4ccc(OCc5ccccc5)c(Cl)c4)c3c2)cs1.Cl [GW582764] | 28 | 0 | 13 | 44 | 2 | 0 | 10 | 0 | 15 | 0
9 | COC(=O)c1cccc(NC(=O)NC2CCN(c3ccnc(Nc4ccc(OC)cc4)n3)C2)c1 (centres unmarked) [GSK1379746] | 35 | 0 | 23 | 13 | 14 | 0 | 2 | 0 | 37 | 0
10 | CNc1cc(-c2ccc3c(N)n[nH]c3c2)nc(N)n1 [GSK2224810] | 0 | 0 | 0 | 3 | 12 | 35 | 4 | 0 | 0 | 6
11 | O=C(Nc1n[nH]c2cc(-c3ccsc3)ccc12)C1CC1 [SB-732932] | 3 | 22 | 9 | 0 | 0 | 4 | 8 | 0 | 36 | 25
12 | CC[C@@H]1CO[C@H](C(=O)Nc2ccccc2)CN1c1cc(-c2ccc3c(N)n[nH]c3c2)nc(NC)n1 [GSK2376236] | 0 | 5 | 0 | 3 | 11 | 0 | 0 | 0 | 0 | 17
13 | O=C(Nc1n[nH]c2nc(-c3cccs3)c(Br)cc12)C1CCCC1 [SB-743341] | 0 | 0 | 0 | 10 | 0 | 0 | 0 | 0 | 69 | 44
14 | COc1ccc(Nc2nccc(N3CCC(NC(=O)C(C)c4ccc(Cl)cc4)C3)n2)cc1 (centres unmarked) [GSK1379735] | 1 | 10 | 3 | 14 | 10 | 0 | 24 | 0 | 12 | 0
15 | Cn1cncc1C(=O)NC1CCN(c2ccnc(Nc3ccc(F)cc3)n2)C1 (centres unmarked) [GSK1379717] | 41 | 0 | 26 | 1 | 17 | 0 | 100 | 0 | 29 | 3
16 | COC(=O)C(Cc1ccccc1)NC(=O)NC1CCN(c2ccnc(Nc3ccc(F)cc3)n2)C1 (centres unmarked) [GSK1379714] | 33 | 0 | 3 | 4 | 16 | 0 | 59 | 0 | 17 | 1
17 | Cc1ccccc1Cn1ccn2c(=O)cc(N3CCOCC3)nc12 [GSK2269905] | 0 | 0 | 13 | 20 | 0 | 0 | 0 | 0 | 21 | 20
